From PubChem BioAssay (NCI)
The panel holds about 79,000 compounds, 15% with a hit somewhere; the sample as a whole holds those more often. Unmarked numbers belong to inactive results. The source made the active and inactive calls. No stated cut-off is given here; in the data, active means growth inhibition above about 70%; inactive means the rest.

Tests used:
[1] = NCI Yeast Anticancer Drug Screen. Data for the rad50 strain (AID 155);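 further: 0% = growth of vehicle-only cultures of the same strain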; conditions: S. cerevisiae rad50 strain growth inhibition, hits give high values
Outline: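 Relative growth inhibition (compound vs vehicle) was measured in yeast with a defined repair-gene alteration.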

[2] = NCI Yeast Anticancer Drug Screen. Data for the mec2-1 strain (AID 157); conditions: S. cerevisiae mec2-1 strain, hits give high values
Outline: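 Compounds were applied to mec2-1 yeast cells. Their growth was then compared with that of vehicle-treated cultures to give growth inhibition.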

[3] = NCI Yeast Anticancer Drug Screen. Data for the sgs1 mgt1 strain (AID 161);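 further: 0% = growth of cultures given vehicle only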; conditions: S. cerevisiae sgs1 mgt1 strain, hits give high values
Outline: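 Percent growth inhibition was derived by comparing compound-exposed mutant yeast with vehicle-exposed cultures. The strain carries alterations in DNA damage repair.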

[4] = NCI Yeast Anticancer Drug Screen. Data for the cln2 rad14 strain (AID 165);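 further: 0% = growth equal to vehicle treated cultures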; conditions: S. cerevisiae cln2 rad14 strain, hits give high values
Outline: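 Strain: cln2 rad14 yeast, altered in cell cycle control and DNA damage repair. Read-out: growth inhibition vs vehicle.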

[5] = NCI Yeast Anticancer Drug Screen. Data for the bub3 strain (AID 167); conditions: S. cerevisiae bub3 mutant strain, hits give high values
Outline: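 Screening used yeast with an engineered genetic alteration affecting cell cycle control. Compound-exposed cultures were compared with vehicle cultures, and reduced growth was taken as inhibition.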

[6] = NCI Yeast Anticancer Drug Screen. Data for the mlh1 rad18 strain (AID 175); conditions: S. cerevisiae mlh1 rad18 strain growth inhibition, hits give high values
Outline: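 A repair-deficient yeast strain is exposed to test compound, and growth is scored relative to vehicle-treated controls.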

[7] = at 5.0 µM (retest, dose inferred, filed as 0.5)
[8] = at 50.0 µM (retest, dose inferred, filed as 5.0)

Compound | growth inhibition [1, 7] | growth inhibition [1, 8] | growth inhibition ([1]; at 50.0 µM) | growth inhibition [2, 7] | growth inhibition [2, 8] | growth inhibition ([2]; at 50.0 µM) | growth inhibition [3, 7] | growth inhibition [3, 8] | growth inhibition ([3]; at 50.0 µM) | growth inhibition [4, 7] | growth inhibition [4, 8] | growth inhibition ([4]; at 50.0 µM) | growth inhibition [5, 7] | growth inhibition [5, 8] | growth inhibition ([5]; at 50.0 µM) | growth inhibition [6, 7] | growth inhibition [6, 8] | growth inhibition ([6]; at 50.0 µM)
CCCCCCCCCCCC(=O)OC(C)C(=O)NCCCC (stereo not given) | 0% | 21% | -18.2% | 0% | 18% | 13.6% | 2% | 68% | -2.05% | -2% | -3% | 26.4% | -1% | 9% | -5.95% |  |  | 
NC1=C(Br)C(=O)c2ncccc2C1=O | 56% | 94% (active) | 87.7% (active) | 19% | 86% (active) | 91.5% (active) | 34% | 93% (active) | 91.5% (active) | 18% | 90% (active) | 90% (active) | 9% | 83% (active) | 90.3% (active) | 50% | 95% (active) | 
COc1cc([C@@H]2c3cc4c(cc3[C@H](OC3OC5COC(c6ccccc6)OC5C(O)C3O)[C@H]3COC(=O)[C@H]23)OCO4)cc(OC)c1OC (stereo not given in full) | -4% | 91% (active) | 81.3% (active) | -13% | 77% (active) | 81% (active) | 18% | 70% (active) | 76.3% (active) | 12% | 56% | 63% | 5% | 82% (active) | 77.5% (active) | -4% | 91% (active) | 81% (active)
CC(C)c1ccc(Nc2n[nH]c(=S)s2)cc1 | 39% | 82% (active) | 86.1% (active) | 32% | 79% (active) | 83% (active) | 35% | 68% | 87.8% (active) | 22% | 85% (active) | 84.6% (active) | 33% | 94% (active) | 87.5% (active) | 41% | 82% (active) | 84.1% (active)
O=C1/C(=C/c2ccccc2)CCC/C1=C\c1ccccc1 | 27% | 60% | 83.8% (active) | 29% | 77% (active) | 86.6% (active) | 36% | 72% (active) | 82.3% (active) | 21% | 52% | 80.3% (active) | 41% | 69% | 84.8% (active) | 58% | 76% (active) | 
CCCCCCCCC(=O)OCCCC(CCC(CCC1CCCO1)OC(=O)CCCCCCCC)OC(=O)CCCCCCCC (stereo not given) | -19% | 10% | 82.3% (active) | 3% | 12% | 37% | -12% | 33% | 42.4% | -17% | 31% | 14.3% | -7% | 12% | 29.8% | -2% | 23% | 62.4%
O=[N+]([O-])c1ccc([I+]c2ccccc2)cc1 | 86% (active) | 96% (active) | 82.8% (active) | 40% | 95% (active) | 86% (active) | 77% (active) | 96% (active) | 87.2% (active) | 30% | 87% (active) | 82.9% (active) | 61% | 96% (active) | 88.2% (active) | 82% (active) | 95% (active) | 
CC(C)(C)c1ccc(O)c(-c2ccccc2)c1 | -3% | 97% (active) | 99.2% (active) | -6% | 98% (active) | 99.7% (active) | -2% | 98% (active) | 99.5% (active) | -8% | 98% (active) | 97.2% (active) | 2% | 97% (active) | 99.2% (active) | -4% | 98% (active) | 66.5%
O=C(c1ccccc1)c1cc2ccccc2oc1=O | 1% | 71% (active) | 63.1% | 5% | 35% | 13.3% | 1% | 63% | 60.5% | 4% | 52% | 37.8% | -6% | 61% | 10.8% | 9% | 81% (active) | 79% (active)
CCCCCCCCCCCC[n+]1ccccc1 (tested in a mixture with another compound) | 34% | 96% (active) | 99.1% (active) | 91% (active) | 96% (active) | 99.1% (active) | 31% | 97% (active) | 99.1% (active) | 18% | 94% (active) | 98.5% (active) | 88% (active) | 96% (active) | 99.2% (active) | 21% | 95% (active) | 99% (active)
CC1=CC(=NC(=O)CBr)C=C/C1=N\S(=O)(=O)c1ccccc1 | 65% | 99% (active) | 56.5% | 44% | 100% (active) | 33.2% | 46% | 100% (active) | 55% | 42% | 81% (active) | 28.3% | 46% | 97% (active) | 84.5% (active) | 55% | 99% (active) | 56.1%
CCOC(=O)C1(C)CCCC1N (stereo not given) | -1% | 52% | -37.3% | 2% | 93% (active) | -35% | -4% | 42% | -17.6% | 21% | 94% (active) | 53.1% | 14% | 98% (active) | -5.45% | 14% | 82% (active) | 15.7%
COc1cccc2c1C(=O)c1c(O)c3c(c(O)c1C2=O)C[C@@](O)(C(=O)CO)C[C@@H]3OC1CC(OC(C)=O)C(OC(C)=O)C(C)O1 (stereo not given in full) | 71% (active) | 98% (active) | 86.8% (active) | 36% | 99% (active) | 87.5% (active) | 37% | 99% (active) | 90% (active) | 41% | 99% (active) | 88.7% (active) | 42% | 99% (active) | 88.9% (active) | 48% | 97% (active) | 91.6% (active)
C=C1C(=O)C2=CC1CCC(=O)C1(C)CCC(OC(C)=O)C(C)(C)C1CC2O (stereo not given) | 16% | 52% | 82.1% (active) | 10% | 70% (active) | 82.8% (active) | 12% | 46% | 78.7% (active) | 16% | 40% | 65% | 15% | 83% (active) | 87% (active) | 15% | 65% | 73.7% (active)
CN(C)CCN(C)CC(C)(C)C(=O)/C=C/c1ccc(Cl)c(Cl)c1 | 13% | 99% (active) | 96.8% (active) | 4% | 99% (active) | 78.1% (active) | 6% | 99% (active) | 56.2% | -3% | 98% (active) | 8.2% | 6% | 99% (active) | 92.5% (active) | 8% | 99% (active) | 70.5% (active)
COC(=O)c1cc([N+](=O)[O-])cc([N+](=O)[O-])c1Cl | 99% (active) | 99% (active) | 91.2% (active) | 99% (active) | 99% (active) | 93.2% (active) | 100% (active) | 99% (active) | 93.7% (active) | 77% (active) | 99% (active) | 92.4% (active) | 99% (active) | 99% (active) | 92.8% (active) |  |  | 
COc1cc(NC(=O)C2=C(C)NC(C)=C(C(=O)Nc3cc(OC)c(Cl)cc3OC)C2c2cccc([N+](=O)[O-])c2)c(OC)cc1Cl | -24% | 96% (active) | 96.7% (active) | 5% | 97% (active) | 76.3% (active) | 6% | 95% (active) | 96.9% (active) | -31% | 96% (active) | 95.8% (active) | 27% | 97% (active) | 95.5% (active) | -14% | 96% (active) | 96.9% (active)
CCCCCCCCCCCC1=NCCCN1CCCC | 10% | 99% (active) | 88.3% (active) | 0% | 99% (active) | 99.2% (active) | 26% | 100% (active) | 84.3% (active) | 4% | 99% (active) | 72% (active) | 22% | 100% (active) | 98.7% (active) | 28% | 99% (active) | 95.3% (active)
